Experimental findings from ChEMBL document CHEMBL4513152, “CO-ADD screening of Yantai University (China) compounds” are described below.

Measured potencies and affinities stand elsewhere.

One test concerns Staphylococcus aureus. As to conditions: Concentration 32 ug.mL-1; ASSAY_TEST Inhibition of Bacterial Growth; detection method Absorption (OD600); MEDIA CAMHB; plate type 384well; NBS; CORNING #3640; time 18 hr.
Another test concerns Escherichia coli. The settings on record: Concentration 32 ug.mL-1; ASSAY_TEST Inhibition of Bacterial Growth; detection method Absorption (OD600); MEDIA CAMHB; plate type 384well; NBS; CORNING #3640; time 18 hr.

For orientation: Inhibition means the relative decrease from the control value, in per cent. Regarding `CC(=O)O[C@H]1C[C@@]2(C)C(C[C@@H](O)C3[C@@]4(C)CC[C@@H](O)[C@@H](C)C4CC[C@@]32C)/C1=C(\CCC=C(C)C)C(=O)On1nnc2ccccc21` (stereo partly drawn), the Inhibition in the test with Staphylococcus aureus was 73.87%; in the test with Escherichia coli it was -6.08%.

In the case of `CC(=O)O[C@H]1C[C@@]2(C)C(CC(=O)C3[C@@]4(C)CC[C@@H](OC(=O)CCCCO[N+](=O)[O-])[C@@H](C)C4CC[C@@]32C)/C1=C(\CCC=C(C)C)C(=O)OCc1ccccc1` (stereo partly drawn), the Inhibition with Staphylococcus aureus was 9.81%; in the test with Escherichia coli, -0.69%.

With `CC(=O)O[C@H]1C[C@@]2(C)C(C[C@@H](O)C3[C@@]4(C)CC[C@@H](OC(=O)c5ccccc5C(=O)OCCc5ccc(OCCO[N+](=O)[O-])cc5)[C@@H](C)C4CC[C@@]32C)/C1=C(\CCC=C(C)C)C(=O)OCc1ccccc1` (stereo partly drawn), the results for the Inhibition with Staphylococcus aureus and in the test on Escherichia coli were 8.23% and 0.28%, respectively.

In the case of `CC(=O)O[C@H]1C[C@@]2(C)C(C[C@@H](O)C3[C@@]4(C)CC[C@@H](OC(=O)CCC(=O)OCCc5ccc(OCCO[N+](=O)[O-])cc5)[C@@H](C)C4CC[C@@]32C)/C1=C(\CCC=C(C)C)C(=O)OCc1ccccc1` (stereo partly drawn), the results for the Inhibition with Staphylococcus aureus and with Escherichia coli were -0.26% and -8.83%, respectively.

`CC(=O)O[C@H]1C[C@@]2(C)C(C[C@@H](O)C3[C@@]4(C)CC[C@@H](OC(=O)CCC(=O)O)[C@@H](C)C4CC[C@@]32C)/C1=C(\CCC=C(C)C)C(=O)OCc1ccccc1` (stereo partly drawn): the figures for the Inhibition with Staphylococcus aureus and in the test with Escherichia coli were 44.88% and 10.14%, respectively.

Regarding `CC(=O)O[C@H]1C[C@@]2(C)C(C[C@@H](O)C3[C@@]4(C)CC[C@@H](OC(=O)C(N)C(C)C)[C@@H](C)C4CC[C@@]32C)/C1=C(\CCC=C(C)C)C(=O)OCc1ccccc1` (stereo partly drawn), the Inhibition in the test on Staphylococcus aureus is -9.9%; with Escherichia coli it was -10.45%.

On to `CC(=O)O[C@H]1C[C@@]2(C)C(C[C@@H](O)C3[C@@]4(C)CC[C@@H](OC(=O)C(C)N)[C@@H](C)C4CC[C@@]32C)/C1=C(\CCC=C(C)C)C(=O)OCc1ccccc1` (stereo partly drawn), for which the values for the Inhibition in the test with Staphylococcus aureus and in the test on Escherichia coli were 32.79% and -12.12%, respectively.

As for `CC(=O)O[C@H]1C[C@@]2(C)C(CC(=O)C3[C@@]4(C)CC[C@@H](OC(=O)CCCCCO[N+](=O)[O-])[C@@H](C)C4CC[C@@]32C)/C1=C(\CCC=C(C)C)C(=O)OCc1ccccc1` (stereo partly drawn), the Inhibition was 5.71% in the test on Staphylococcus aureus and -2.8% in the test on Escherichia coli.

On to `CC(=O)O[C@H]1C[C@@]2(C)C(C[C@@H](O)C3[C@@]4(C)CC[C@@H](OC(=O)c5ccccc5C(=O)Nc5ccc(N)cc5)[C@@H](C)C4CC[C@@]32C)/C1=C(\CCC=C(C)C)C(=O)OCc1ccccc1` (stereo partly drawn), for which the Inhibition came out at 7.06% with Staphylococcus aureus and 1.09% with Escherichia coli.

On to `CC(=O)O[C@H]1C[C@@]2(C)C(CC(=O)C3[C@@]4(C)CCC(=O)[C@@H](C)C4CC[C@@]32C)/C1=C(\CCC=C(C)C)C(=O)OCc1ccccc1` (stereo partly drawn), for which the Inhibition in the test on Staphylococcus aureus was 29.92%; with Escherichia coli, -4.11%.

For `CC(=O)O[C@H]1C[C@@]2(C)C(C[C@@H](O)C3[C@@]4(C)CC[C@@H](OC(=O)CCCCCO[N+](=O)[O-])[C@@H](C)C4CC[C@@]32C)/C1=C(\CCC=C(C)C)C(=O)OCc1ccccc1` (stereo partly drawn), the Inhibition is listed as 6.22% in the test on Staphylococcus aureus and -6.82% in the test on Escherichia coli.

`CC(=O)O[C@H]1C[C@@]2(C)C(C[C@@H](O)C3[C@@]4(C)CC[C@@H](O)[C@@H](C)C4CC[C@@]32C)/C1=C(\CCC=C(C)C)C(=O)Oc1ccc(CCO[N+](=O)[O-])cc1` (stereo partly drawn): the Inhibition is 23.19% in the test on Staphylococcus aureus and -3.14% with Escherichia coli.

As for `CC(=O)O[C@H]1C[C@@]2(C)C(C[C@@H](O)C3[C@@]4(C)CC[C@@H](OC(=O)c5ccccc5C(=O)Oc5ccc(CCO[N+](=O)[O-])cc5)[C@@H](C)C4CC[C@@]32C)/C1=C(\CCC=C(C)C)C(=O)OCc1ccccc1` (stereo partly drawn), the Inhibition in the test with Staphylococcus aureus is -1.26%; in the test with Escherichia coli it was -6.53%.

For the compound `CC(=O)O[C@H]1C[C@@]2(C)C(C[C@@H](O)C3[C@@]4(C)CC[C@@H](O)[C@@H](C)C4CC[C@@]32C)/C1=C(\CCC=C(C)C)C(=O)OCc1ccccc1` (stereo partly drawn), the results for the Inhibition in the test with Staphylococcus aureus and in the test with Escherichia coli were 36.65% and -11.95%, respectively.

Regarding `CC(=O)O[C@H]1C[C@@]2(C)C(C[C@@H](O)C3[C@@]4(C)CC[C@@H](OC(=O)c5ccccc5C(=O)Nc5cccc(N)c5)[C@@H](C)C4CC[C@@]32C)/C1=C(\CCC=C(C)C)C(=O)OCc1ccccc1` (stereo partly drawn), the Inhibition is on record as 1.65% in the test on Staphylococcus aureus and -0.14% in the test with Escherichia coli.

Regarding `CC(=O)O[C@H]1C[C@@]2(C)C(C[C@@H](O)C3[C@@]4(C)CC[C@@H](OC(=O)CCC(=O)Oc5ccc(CCO[N+](=O)[O-])cc5)[C@@H](C)C4CC[C@@]32C)/C1=C(\CCC=C(C)C)C(=O)OCc1ccccc1` (stereo partly drawn), the values for the Inhibition in the test on Staphylococcus aureus and with Escherichia coli were -9.31% and -12.6%, respectively.

With `CC(=O)O[C@H]1C[C@@]2(C)C(C[C@@H](O)C3[C@@]4(C)CC[C@@H](OC(=O)CO[N+](=O)[O-])[C@@H](C)C4CC[C@@]32C)/C1=C(\CCC=C(C)C)C(=O)OCc1ccccc1` (stereo partly drawn), the Inhibition in the test with Staphylococcus aureus is recorded as 5.41%; in the test with Escherichia coli it was 4.14%.

Regarding `CC(=O)O[C@H]1C[C@@]2(C)C(C[C@@H](O)C3[C@@]4(C)CC[C@@H](OC(=O)CCCCO[N+](=O)[O-])[C@@H](C)C4CC[C@@]32C)/C1=C(\CCC=C(C)C)C(=O)OCc1ccccc1` (stereo partly drawn), the Inhibition in the test with Staphylococcus aureus is recorded as 9.5%; with Escherichia coli it was -4.08%.

For the compound `CC(=O)O[C@H]1C[C@@]2(C)C(C[C@@H](O)C3[C@@]4(C)CC[C@@H](OC(=O)C(N)CC(C)C)[C@@H](C)C4CC[C@@]32C)/C1=C(\CCC=C(C)C)C(=O)OCc1ccccc1` (stereo partly drawn), the values for the Inhibition with Staphylococcus aureus and with Escherichia coli were -0.87% and -4.43%, respectively.
